Inconclusive results are not listed. Calls of active or inactive are those of the source. Unless noted, the call rests on the fitted dose curve; in most records, active means well fitted curve in the direction sought with a large enough effect; inconclusive means small, poorly fitted or top-dose-only effect, or another doubt; inactive means no such curve, though single readings can be large; an effect the other way counts as inactive or inconclusive.
What was measured:
[1] = target: Cytochrome P450 1A2 (Homo sapiens) (UniProt P05177); assay: p450-cyp1a2 (AID 410; calls by dose curve; further: potency means the concentration at half of the fitted maximal effect); conditions: recombinant CYP1A2, luciferin-ME demethylation, luminescence; series mostly up to 57 µM
How it was run: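 O-Demethylation of luciferin 6' methyl ether by human CYP1A2 is monitored as luciferase luminescence. Substrate sits at Km (100uM); enzyme is 20nM. Values are scaled to 57 uM furafylline as maximal inhibition.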

[2] = target: Glucocorticoid receptor (Homo sapiens) (UniProt P04150); assay: GR-GFP Redistribution (AID 450;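 active means compounds whose dose series gives a full or clear partial fitted curve of increased nuclear translocation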; further: potency means the concentration at half of the fitted maximal effect); conditions: U2OS GR-GFP nuclear translocation, laser cytometry, 2 h
[3] = target: Glucocorticoid receptor (Homo sapiens) (UniProt P04150); assay: GR-EFC Redistribution (AID 451; calls by dose curve; further: potency means the concentration at half of the fitted maximal effect); conditions: CHO-K1 GR-EFC translocation, beta-gal luminescence, 2 h
How it was run: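 Translocation of GR-ED fusion to nuclear EA restores b-gal, read by luminescence after 1 h room-temperature detection. Engineered CHO-K1 biosensor cells, 1,000/well, exposed 2 h at 37 C to titrations up to 46 uM final.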

[4] = target: Cytochrome P450 3A4 (Homo sapiens) (UniProt P08684); assay: qHTS Assay for Inhibitors and Substrates of Cytochrome P450 3A4 (AID 884); conditions: recombinant CYP3A4, Luciferin-PPXE luminescence; series mostly up to 57.1 µM; further: potency means the concentration at half of the fitted maximal effect; nearly all actives have a fitted effect of over 50% in size
How it was run: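 Luminescent readout of luciferin produced by CYP3A4 (20 nM) dealkylation of Luciferin-PPXE, 25 uM (its KM). NADPH-driven reaction ran 60 min at RT after 10 min compound preincubation; data scaled to 57 uM ketoconazole as 100% inhibition.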

[5] = target: Cytochrome P450 3A4 (Homo sapiens) (UniProt P08684); assay: qHTS Assay for Activators of Cytochrome P450 3A4 (AID 885); conditions: recombinant CYP3A4, Luciferin-PPXE luminescence, 60 min; series mostly up to 57.1 µM; further: nearly all actives have a fitted effect of over 65% in size
How it was run: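 Using 20nM recombinant human CYP3A4 in potassium phosphate (200mM), substrate Luciferin-PPXE at 25uM, luminescent luciferin detection followed a 60-min RT NADPH reaction; data scaled to 57 uM ketoconazole.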

[6] = target: DNA dC->dU-editing enzyme APOBEC-3G (Homo sapiens) (UniProt Q9HC16); assay: qHTS for inhibitors of Vif-A3G interactions: Validation (AID 588379); conditions: Vif-A3G protein interaction assay; series mostly up to 46.1 µM; further: 0% is about no effect
How it was run: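 Yellow fluorescence (Ex 488, Em 500-530) of Vif-coexpressing HeLa A3G-eYFP cells, scanned by Acumen cytometer, reports blocked A3G degradation. Cells plated at 700/well overnight at 37 deg C before compound addition, then a further overnight compound incubation at 37 deg C.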

[7] = Primary qHTS for small molecule stabilizers of the endoplasmic reticulum resident proteome: Secreted ER Calcium Modulated Protein (SERCaMP) assay (AID 1508630); conditions: SH-SY5Y GLuc-SERCaMP (Gaussia luciferase released on ER calcium loss) secretion, thapsigargin, luminescence; series mostly up to 38.4 µM; further: on the % scale 0 is the no-effect control and ±100 the full control effect
How it was run: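 The SH-SY5Y reporter protocol was run at 3 concentrations up to 38.3 uM (primary) or 11 concentrations (follow-up): 16 h compound, 100 nM thapsigargin for 4 h, then extracellular luciferase luminescence.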

[8] = target: Lysosomal acid glucosylceramidase (Homo sapiens) (UniProt P04062); assay: Glucocerebrosidase-p2 (AID 348; in the data active means potency below about 10 µM; further: potency means the concentration at half of the fitted maximal effect); conditions: purified GBA, blue fluorogenic substrate, 40 min
How it was run: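 Normal human glucocerebrosidase (0.2 nM) with blue fluorogenic substrate (80 uM final) in citrate/phosphate pH 5.9 with 10mM sodium taurocholate, 0.01% tween-20; 40 min RT, NaOH/glycine stop; fluorescence Ex 365/Em 440; AC50 from a titration from 0.6 nM upwards.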

[9] = AP1 Signaling Pathway (AID 357; active means well fitted curve in either direction with a large enough effect, not every such curve was filed as active;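 further: ME-180 reporter cells stimulated with EGF at its EC50 level; on the % scale 0 is the no-effect control and ±100 the full control effect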); conditions: ME-180 AP-1-bla reporter, EGF-induced, beta-lactamase ratio, 5 h; at 7.69 µM (top of the series) unless noted
How it was run: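 Read-out was the 460nm/530nm emission ratio (excitation 405nm) after CCF4 loading for 2.5 hours at room temperature. Cells carried an AP-1-driven beta-lactamase reporter, were stimulated with EC50 EGF plus compound for 5 hours, and AC50 values came from titrations.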

[10] = NFAT Signaling Pathway (AID 444; active means well fitted curve in either direction with a large enough effect, not every such curve was filed as active;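 further: carbachol stimulus at about its EC50 of 1 µM final; on the % scale 0 is the no-effect control and ±100 the full control effect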); conditions: Jurkat NFAT-bla M1, carbachol, beta-lactamase ratio, 5 h; at 7.69 µM (top of the series) unless noted
How it was run: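 Read-out: CCF4 FRET ratio (460 nm/530 nm) after 1 h RT dye loading, used for %activity and AC50 from titration series. Cells: Jurkat NFAT-β-lactamase/M1 line, treated with compound plus 1 uM carbachol for 5 h, 37 °C.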

[11] = Stat Signaling Pathway (AID 446; active means well fitted curve in either direction with a large enough effect, not every such curve was filed as active;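 further: ME-180 cervical cancer cells given 40 pM IL-6 alongside compound; SIE-controlled beta-lactamase reporter measured as 460/530 nm FRET emission ratio; on the % scale 0 is the no-effect control and ±100 the full control effect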); conditions: ME-180 (cervical carcinoma) SIE beta-lactamase reporter, IL-6 stimulated, 5 h; at 7.69 µM (top of the series) unless noted
How it was run: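 Overnight-plated ME-180 cells bearing a STAT Inducible Element beta-lactamase reporter; 5 h co-exposure to compound and 40 pM IL-6; values normalized to 300 pM IL-6 and 125 nM JAK inhibitor controls.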

[12] = target: Mitogen-activated protein kinase 10 (Mus musculus) (UniProt Q61831); assay: JNK3 AlphaScreen Assay (AID 530; active means well fitted curve in either direction with a large enough effect, not every such curve was filed as active); conditions: JNK3 lysate, c-Jun phosphorylation; series mostly up to 57.1 µM
How it was run: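 qHTS titrations with 15 min compound pre-incubation before adding ATP (10 uM final). Read-out: AlphaScreen of Ser73-phosphorylated biotin-GST-cJun using HepG2 lysate JNK3 activated by IL-1β and TNFα.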

[13] = target: Cytochrome P450 2C9 (Homo sapiens) (UniProt P11712); assay: qHTS Assay for Inhibitors and Substrates of Cytochrome P450 2C9 (AID 883); conditions: recombinant CYP2C9, luciferin-H luminescence, 60 min; series mostly up to 57.1 µM; further: potency means the concentration at half of the fitted maximal effect; nearly all actives have a fitted effect of over 60% in size
How it was run: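 Luminescent read-out of deoxyluciferin hydroxylation, normalized to 57uM sulphaphenazole (AC100). Reaction: 10nM enzyme, 100uM Luciferin-H (equal to KM), 25mM KPO4, 10 min compound preincubation, then 60 min with NADPH regeneration, both at 37C.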

[14] = target: Cytochrome P450 2D6 (Homo sapiens) (UniProt P10635); assay: qHTS Assay for Inhibitors and Substrates of Cytochrome P450 2D6 (AID 891); conditions: recombinant CYP2D6, luciferin-ME EGE luminescence; series mostly up to 57.1 µM; further: potency means the concentration at half of the fitted maximal effect; nearly all actives have a fitted effect of over 60% in size
How it was run: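 Luminescent read-out of luciferin formed by 5 nM human CYP2D6 demethylating 30 uM Luciferin-ME EGE (Km level) over 60 min at room temperature after NADPH regeneration addition. Data normalized to full inhibition by 1.43 uM quinidine.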

[15] = target: Cytochrome P450 2C19 (Homo sapiens) (UniProt P33261); assay: qHTS Assay for Inhibitors and Substrates of Cytochrome P450 2C19 (AID 899); conditions: recombinant CYP2C19, luciferin-H EGE luminescence; series mostly up to 57.1 µM; further: potency means the concentration at half of the fitted maximal effect; nearly all actives have a fitted effect of over 60% in size
How it was run: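 Luminescence readout of luciferin formed from 10uM Luciferin-H EGE (KM level) by 5 nM CYP2C19 in 50mM KPO4. 60 min NADPH-driven reaction at 37C after 10 min compound preincubation; data scaled to 57uM ketoconazole inhibition.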

[16] = Confirmation and Secondary Assay for Modulators of Hemoglobin Beta Chain Splicing at IVS2 654 locus (AID 910); conditions: HeLa EGFP-654 splicing reporter, GFP fluorescence, 48 h; series mostly up to 38.3 µM;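 further: HeLa cells stably carrying EGFP split by mutant beta-globin IVS2-654 intron; % of control where 0% means no effect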
How it was run: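 Readout: per-well total peak green fluorescence (488 nm ex, 500–520 nm em) from objects 5–250 µm, reflecting correct splicing of an EGFP-654 reporter. Compounds were applied for 2 days at 37 °C to overnight-plated HeLa EGFP-654 cells; controls were DMSO and 500 nM IVS2-654 PNA.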

[17] = Confirmation and Secondary Assay for Modulators of Hemoglobin Beta Chain Splicing at IVS2 705 locus (AID 930); conditions: HeLa EGFP-705 splicing reporter, GFP fluorescence, 48 h; series mostly up to 38.3 µM;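 further: HeLa cells stably expressing the EGFP-705 splicing reporter; GFP fluorescence per well restored by corrected splicing of the IVS2-705 intron in EGFP; % of control where 0% means no effect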
How it was run: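 HeLa cells stably carrying EGFP interrupted by mutant beta-globin intron 2 (IVS2-705) treated 2 days at 37C with compound; 500 nM antisense PNA as control. Correct splicing read as total peak GFP intensity per well by laser-scanning cytometry.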

[18] = qHTS Assay for Lipid Storage Modulators (AID 1519; calls by dose curve); conditions: Drosophila S3 cells, BODIPY lipid droplet/cell ratio, laser cytometry, cells loaded with oleic acid
How it was run: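 Cells seeded at 5,000 per well were treated with compounds over a concentration series and loaded with oleic acid (400 uM, as added). Lipid droplet fluorescence (488 nm excitation, 500-530 nm channel) was read by laser-scanning cytometry and normalized to 20 uM Triacsin C.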

[19] = target: Rap guanine nucleotide exchange factor 3 (Homo sapiens) (UniProt O95398); assay: Confirmatory qHTS for antagonist of cAMP-regulated guanine nucleotide exchange factor 3 (EPAC1) (AID 1645880); conditions: EPAC1 Rap1B-BODIPY-GDP exchange, fluorescence; series mostly up to 115 µM;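 further: plate controls were DMSO only for no effect and full effect of the ATA control for full effect; nearly all actives have a fitted effect of over 55% in size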
How it was run: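 Released BODIPY-GDP fluoresces less than Rap1-bound BODIPY-GDP; the signal is followed at 480/540 nm at 5-min intervals over 30 min, after 5 min at room temperature. Reactions contain 100 nM EPAC1, 250 nM RAP1B-BODIPY-GDP and 50 uM GDP; results are normalized to ATA and DMSO.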

[20] = target: Rap guanine nucleotide exchange factor 3 (Homo sapiens) (UniProt O95398); assay: Confirmatory qHTS for agonist of cAMP-regulated guanine nucleotide exchange factor 3 (EPAC1) (AID 1645881); conditions: EPAC1 Rap1B BODIPY-GDP exchange fluorescence; series mostly up to 154 µM;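 further: EPAC1 catalysed release of BODIPY-GDP from Rap1B seen as fluorescence loss; 100% = effect of cAMP agonist control; nearly all actives have a fitted effect of over 75% in size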
[21] = target: Rap guanine nucleotide exchange factor 4 (Homo sapiens) (UniProt Q8WZA2); assay: Confirmatory qHTS for agonist of cAMP-regulated guanine nucleotide exchange factor 4 (EPAC2) (AID 1645884); conditions: EPAC2 GEF activity, Rap1B-BODIPY-GDP fluorescence; series mostly up to 154 µM;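 further: nucleotide exchange releases bodipy-GDP from Rap1 and this lowers its fluorescence; on the % scale 0 is the no-effect control and ±100 the full control effect; nearly all actives have a fitted effect of over 65% in size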
[22] = target: Rap guanine nucleotide exchange factor 4 (Homo sapiens) (UniProt Q8WZA2); assay: Confirmatory qHTS for antagonist of cAMP-regulated guanine nucleotide exchange factor 4 (EPAC2) (AID 1645885); conditions: EPAC2 Rap1B-BODIPY-GDP exchange fluorescence, biochemical; series mostly up to 114 µM; further: on the % scale 0 is the no-effect control and ±100 the full control effect; nearly all actives have a fitted effect of over 25% in size

Glucocorticoid receptor (Homo sapiens), sequence (P04150 whole entry, looked up, the tested form may be a part): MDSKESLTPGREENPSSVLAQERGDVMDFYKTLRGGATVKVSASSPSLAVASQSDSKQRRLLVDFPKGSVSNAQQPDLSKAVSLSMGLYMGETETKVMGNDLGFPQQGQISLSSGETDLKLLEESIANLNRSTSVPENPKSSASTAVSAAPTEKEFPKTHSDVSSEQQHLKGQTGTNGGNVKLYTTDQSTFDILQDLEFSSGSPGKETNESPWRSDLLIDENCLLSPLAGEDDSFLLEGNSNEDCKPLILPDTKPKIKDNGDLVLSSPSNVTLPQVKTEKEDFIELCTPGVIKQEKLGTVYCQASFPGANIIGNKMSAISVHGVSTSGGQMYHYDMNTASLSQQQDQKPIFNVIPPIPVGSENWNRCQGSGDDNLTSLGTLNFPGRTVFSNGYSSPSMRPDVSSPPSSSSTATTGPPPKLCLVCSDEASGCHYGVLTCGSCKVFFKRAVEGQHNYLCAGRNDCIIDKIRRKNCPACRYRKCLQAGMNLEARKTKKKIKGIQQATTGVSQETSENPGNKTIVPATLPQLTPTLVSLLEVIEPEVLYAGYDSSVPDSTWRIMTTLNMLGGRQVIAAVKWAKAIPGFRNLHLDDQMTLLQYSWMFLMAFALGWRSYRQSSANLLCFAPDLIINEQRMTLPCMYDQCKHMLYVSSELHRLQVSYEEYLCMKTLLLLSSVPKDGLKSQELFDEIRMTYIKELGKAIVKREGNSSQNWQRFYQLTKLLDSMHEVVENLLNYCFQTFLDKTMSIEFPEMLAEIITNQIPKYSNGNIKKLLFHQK
Cytochrome P450 3A4 (Homo sapiens), sequence (P08684 whole entry, looked up): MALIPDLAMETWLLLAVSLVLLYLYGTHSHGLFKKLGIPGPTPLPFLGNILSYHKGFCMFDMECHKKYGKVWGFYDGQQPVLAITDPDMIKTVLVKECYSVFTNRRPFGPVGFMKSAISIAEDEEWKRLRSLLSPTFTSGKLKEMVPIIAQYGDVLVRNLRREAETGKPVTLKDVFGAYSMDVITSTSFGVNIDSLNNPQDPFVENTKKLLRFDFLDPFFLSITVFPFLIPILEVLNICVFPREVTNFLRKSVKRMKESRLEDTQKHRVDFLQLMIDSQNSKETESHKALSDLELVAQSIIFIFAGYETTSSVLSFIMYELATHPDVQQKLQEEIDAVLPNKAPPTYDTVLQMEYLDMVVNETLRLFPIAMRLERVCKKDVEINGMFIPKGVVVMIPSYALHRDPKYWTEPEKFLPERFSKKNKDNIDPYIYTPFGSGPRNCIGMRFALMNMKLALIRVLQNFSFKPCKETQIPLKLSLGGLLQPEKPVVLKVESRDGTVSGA
Cytochrome P450 1A2 (Homo sapiens), sequence (P05177 whole entry, looked up): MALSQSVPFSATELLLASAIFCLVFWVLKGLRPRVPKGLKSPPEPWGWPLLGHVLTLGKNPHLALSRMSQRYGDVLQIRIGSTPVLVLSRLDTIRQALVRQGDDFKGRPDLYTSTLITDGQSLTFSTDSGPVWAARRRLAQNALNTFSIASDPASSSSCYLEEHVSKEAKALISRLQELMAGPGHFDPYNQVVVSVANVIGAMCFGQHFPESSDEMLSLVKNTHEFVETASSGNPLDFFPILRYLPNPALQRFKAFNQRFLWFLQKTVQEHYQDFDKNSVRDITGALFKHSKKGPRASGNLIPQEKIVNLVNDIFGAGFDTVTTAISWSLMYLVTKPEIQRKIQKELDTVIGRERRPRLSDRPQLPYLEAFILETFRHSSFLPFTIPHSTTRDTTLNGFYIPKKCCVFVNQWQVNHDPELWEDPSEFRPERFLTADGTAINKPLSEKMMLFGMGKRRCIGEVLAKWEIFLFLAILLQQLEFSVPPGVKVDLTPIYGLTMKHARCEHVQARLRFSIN
Rap guanine nucleotide exchange factor 3 (Homo sapiens), sequence (O95398 whole entry, looked up): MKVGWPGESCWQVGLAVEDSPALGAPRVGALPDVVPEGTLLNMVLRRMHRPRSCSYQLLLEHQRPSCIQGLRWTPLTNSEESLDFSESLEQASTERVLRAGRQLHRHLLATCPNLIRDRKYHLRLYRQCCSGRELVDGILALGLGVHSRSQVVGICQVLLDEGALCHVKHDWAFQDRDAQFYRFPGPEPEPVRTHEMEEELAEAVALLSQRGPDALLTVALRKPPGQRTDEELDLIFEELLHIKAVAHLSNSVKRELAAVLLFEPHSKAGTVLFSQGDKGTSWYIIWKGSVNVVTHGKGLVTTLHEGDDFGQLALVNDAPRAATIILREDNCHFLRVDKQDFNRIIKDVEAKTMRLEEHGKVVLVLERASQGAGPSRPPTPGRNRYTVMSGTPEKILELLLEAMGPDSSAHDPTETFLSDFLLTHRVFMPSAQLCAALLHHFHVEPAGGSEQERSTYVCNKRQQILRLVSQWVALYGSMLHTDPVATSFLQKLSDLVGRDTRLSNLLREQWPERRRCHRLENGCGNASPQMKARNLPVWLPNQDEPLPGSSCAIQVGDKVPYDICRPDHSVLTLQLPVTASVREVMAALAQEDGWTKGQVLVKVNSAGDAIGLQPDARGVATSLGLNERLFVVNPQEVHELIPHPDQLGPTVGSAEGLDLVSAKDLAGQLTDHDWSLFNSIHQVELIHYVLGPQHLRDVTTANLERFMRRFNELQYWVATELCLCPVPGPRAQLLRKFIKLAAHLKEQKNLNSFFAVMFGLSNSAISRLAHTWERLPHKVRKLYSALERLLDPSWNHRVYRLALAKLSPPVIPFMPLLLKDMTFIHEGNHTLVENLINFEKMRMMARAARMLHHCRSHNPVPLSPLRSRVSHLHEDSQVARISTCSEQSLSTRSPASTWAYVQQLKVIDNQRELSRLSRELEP
Rap guanine nucleotide exchange factor 4 (Homo sapiens), sequence (Q8WZA2 whole entry, looked up): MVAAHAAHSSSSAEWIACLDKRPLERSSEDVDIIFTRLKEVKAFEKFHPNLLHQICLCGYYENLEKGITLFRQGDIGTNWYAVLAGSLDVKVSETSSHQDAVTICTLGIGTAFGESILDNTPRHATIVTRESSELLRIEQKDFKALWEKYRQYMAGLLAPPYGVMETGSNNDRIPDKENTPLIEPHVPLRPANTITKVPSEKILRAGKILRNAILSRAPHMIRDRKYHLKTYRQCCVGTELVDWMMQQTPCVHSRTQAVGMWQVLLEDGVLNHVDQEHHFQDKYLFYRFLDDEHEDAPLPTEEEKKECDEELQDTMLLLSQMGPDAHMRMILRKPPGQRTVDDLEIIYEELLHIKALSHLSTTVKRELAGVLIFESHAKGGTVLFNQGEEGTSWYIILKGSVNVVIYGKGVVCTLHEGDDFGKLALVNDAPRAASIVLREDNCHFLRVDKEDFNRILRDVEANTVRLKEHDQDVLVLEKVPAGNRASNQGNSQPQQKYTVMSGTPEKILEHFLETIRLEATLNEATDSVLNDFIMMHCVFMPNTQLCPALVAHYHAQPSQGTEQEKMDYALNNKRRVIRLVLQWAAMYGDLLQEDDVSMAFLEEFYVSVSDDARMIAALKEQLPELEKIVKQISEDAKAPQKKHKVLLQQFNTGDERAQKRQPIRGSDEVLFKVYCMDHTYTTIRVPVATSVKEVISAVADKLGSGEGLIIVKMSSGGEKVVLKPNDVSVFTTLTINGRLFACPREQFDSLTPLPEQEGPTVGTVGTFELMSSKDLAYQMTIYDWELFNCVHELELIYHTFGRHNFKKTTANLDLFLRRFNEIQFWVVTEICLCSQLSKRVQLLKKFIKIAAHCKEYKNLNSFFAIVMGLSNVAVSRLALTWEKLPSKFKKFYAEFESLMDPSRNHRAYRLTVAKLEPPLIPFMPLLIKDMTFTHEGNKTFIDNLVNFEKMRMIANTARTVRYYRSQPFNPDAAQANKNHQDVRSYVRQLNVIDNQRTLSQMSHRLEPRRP
Cytochrome P450 2C19 (Homo sapiens), sequence (P33261 whole entry, looked up): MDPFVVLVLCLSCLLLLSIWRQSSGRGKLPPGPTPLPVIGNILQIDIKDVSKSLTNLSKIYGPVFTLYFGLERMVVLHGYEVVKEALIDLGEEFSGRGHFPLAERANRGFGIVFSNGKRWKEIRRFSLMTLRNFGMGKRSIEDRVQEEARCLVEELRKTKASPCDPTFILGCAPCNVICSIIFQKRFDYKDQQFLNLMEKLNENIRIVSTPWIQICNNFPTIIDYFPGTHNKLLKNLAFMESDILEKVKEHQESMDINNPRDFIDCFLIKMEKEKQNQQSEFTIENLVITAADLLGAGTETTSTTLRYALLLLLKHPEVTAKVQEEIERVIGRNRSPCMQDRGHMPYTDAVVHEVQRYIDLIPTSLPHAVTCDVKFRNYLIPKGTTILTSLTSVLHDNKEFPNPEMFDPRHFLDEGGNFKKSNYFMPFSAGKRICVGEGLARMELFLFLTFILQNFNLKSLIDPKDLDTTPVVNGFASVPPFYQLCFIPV
DNA dC->dU-editing enzyme APOBEC-3G (Homo sapiens), sequence (Q9HC16 whole entry, looked up): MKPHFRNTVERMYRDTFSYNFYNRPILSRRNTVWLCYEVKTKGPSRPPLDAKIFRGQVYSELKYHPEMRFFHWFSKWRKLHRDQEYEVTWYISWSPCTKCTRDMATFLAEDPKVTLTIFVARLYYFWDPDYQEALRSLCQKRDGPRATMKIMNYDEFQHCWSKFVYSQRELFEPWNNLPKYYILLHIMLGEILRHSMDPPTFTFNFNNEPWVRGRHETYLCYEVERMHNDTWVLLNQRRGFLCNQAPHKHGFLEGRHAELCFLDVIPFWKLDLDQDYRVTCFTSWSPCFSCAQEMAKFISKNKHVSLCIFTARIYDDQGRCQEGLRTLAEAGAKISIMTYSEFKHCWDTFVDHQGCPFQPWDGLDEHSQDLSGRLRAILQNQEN

CCCNC(=O)N1N=C(c2ccc(N)cc2)c2cc3c(cc2[C@H]1C)OCO3
active: Potency [1] 3.98 µM | Potency [4] 1.26 µM
inactive: Potency [2] > 46 µM | Potency [3] > 46 µM | Potency [5] | outcome [6] | outcome [7]

COc1ccc2[nH]cc(CCNc3ncnc4ccc(-c5ccccc5C#N)cc34)c2c1
-10.8%: max response ([18]; measured here: lipid channel max response)
active: Potency [1] 3.98 µM | Potency [13] 0.316 µM | Potency [14] 7.94 µM | Potency [15] 2 µM
-13.6%: max response ([18]; measured here: cell count channel max response)
inactive: Potency [8] > 11.4 µM | activity change, negative = inhibition [9] -21.6% | activity change, negative = inhibition [10] 29.2% | activity, negative = inhibition [11] -19.5% | Potency [2] > 46 µM | Potency [3] > 46 µM | Potency [12] | Potency [5] | Potency [16] | outcome [17] | activity change, negative = inhibition ([18]; at 57.5 µM (top of the series)) 4.54% | Potency [19] | Potency [20] | Potency [21] | Potency [22]
